Assay outcomes (PubChem)
Only some compounds are listed: those with a hit (about 2.3% of all), similar ones and a draw of the others.
Abeta yeast res: restores growth of yeast expressing A-beta42 peptide; Potency, µM (titrated, usually from 46.1 µM), usual class: activators; AID 1347071; yeast expressing A-beta42, growth rescue, OD600, 48 h; response scale: 0% DMSO, 100% iron-clioquinol control; hit rate 0.063% among 410,000; note: nearly all actives have a fitted effect of over 55% in size
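Yeast growth medium received pinned compounds, then yeast cells expressing toxic A-beta were added; plates incubated at 30 C for 48 hr. Growth read as absorbance at 600 nm, normalized to DMSO and equimolar FeCl3 plus clioquinol controls.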
TDP-43 yeast inh: inhibitors of TDP-43 toxicity in yeast | hit rate 1.8% among 410,000 | TDP-43 expressing yeast growth rescue, BacTiter-Glo, 24 h | Potency, µM (series often up to 46.1 µM), most hits filed as activators; note: nearly all actives have a fitted effect of over 50% in size
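In this qHTS, compounds that restore growth of yeast expressing TDP-43 appear as activators. Cells (OD600=0.02, galactose medium, raffinose-pregrown) are incubated with compound 24 hr at 30 deg C and growth is quantified by BacTiter-Glo.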
pAkt inh: blocks phosphorylation of Akt; hit rate 0.32% among 360,000; activity change, % for hits at 50 µM; Neuro2A IGF-stimulated pAkt S473 HTRF, 20 min; active compounds read low; in the data active = activity change below about -80%; inconclusive = mostly about -51% to -80%
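Single-point screen (50 µM final compound) in Neuro2A cells stimulated 20 min with 6 nM IGF at 37 deg C. After lysis, Ser473-phosphorylated Akt read by HTRF (ex 330 nm, em 615/665 nm) as the 665/615 ratio.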
FUS yeast rescue: FUS proteinopathy suppression in yeast; hit rate 0.24% among 390,000; S. cerevisiae FUS-expressing, growth rescue, OD600, 24 h; Potency, µM (doses to about 76.6 µM), most hits filed as activators; note: nearly all actives have a fitted effect of over 55% in size
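Absorbance at 600 nm, taken 24hr after compound addition, measured rescue of FUS-yeast growth at 30C. Induction used 2% galactose with seeding at OD 0.005. Controls: CP55940 from 92uM final, DMSO only.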
aSyn yeast inh: rescues yeast growth from alpha-synuclein toxicity; Yeast expressing alpha-synuclein, growth rescue, BacTiter-Glo, 24 h; Potency, µM (titrated, usually from 46.1 µM), hits mostly activators; hit rate 0.14% among 370,000; AID 652106; note: nearly all actives have a fitted effect of over 65% in size
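Readout is rescue of growth in alpha-synuclein-expressing yeast, so inhibitors of toxicity appear as activators. Growth after 24 hr at 30 deg C in galactose medium is quantified by luminescence.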
Hits are given with their value; i = inactive; ? = inconclusive; nt = not tested or not shown; [ ] = another dose, or the depositor's remark. Unless noted, calls come from the whole dose curve; as a rule, active = well fitted curve in the direction sought with a large enough effect; inconclusive = small, poorly fitted or top-dose-only effect, or another doubt; inactive = no such curve, though single readings can be large; an effect the other way counts as inactive or inconclusive.

SMILES	Abeta yeast res	TDP-43 yeast inh	pAkt inh	FUS yeast rescue	aSyn yeast inh
COc1ccc(Nc2nc(-c3cccnc3)cs2)c(OC)c1	i	i	i	i	i
CC1CCN(C(=O)CSCC(=O)Nc2nc(-c3cccs3)cs2)CC1	i	35.5µM	i	?	i
COc1ccc(C(=O)CC2(O)C(=O)N(Cc3ccccc3Cl)c3ccccc32)cc1 (centres undefined)	i	32µM	nt	i	i
Cc1cn(C2OC(COC(=O)c3ccccc3)C(O)C2O)c(=O)[nH]c1=O (centres undefined)	i	i	i	i	i
Cc1ccccc1OCC(=O)Nc1c(C)ccc2nsnc12	i	i	nt	i	nt
Cc1ccc(N2CCN(S(=O)(=O)c3ccc(Cl)c4ccccc34)CC2)c(C)c1	i	i	nt	i	i
Cc1cccc(NC(=O)c2ccc(COc3ccccc3)o2)n1	i	?	i	i	i
O=C(Nc1nnc(C2CC2)o1)c1ccc(S(=O)(=O)N2CCc3ccccc3C2)cc1	i	16µM	i	i	18µM
O=C(COc1ccccc1)N(Cc1cccnc1)c1nc2c(F)cccc2s1	i	17.8µM	nt	i	nt
CC(CNC(=O)c1cc(-c2ccccc2)n[nH]1)c1ccccc1 (centres undefined)	i	35.5µM	nt	i	nt
CCOC(=O)c1scc(-c2ccc(C)cc2)c1S(=O)(=O)Nc1cc(Cl)ccc1OC	i	i	nt	i	nt
C[C@]12CC[C@@H]3c4ccc(O)cc4CC[C@H]3[C@@H]1CCC2=O	i	4.5µM	i	i	i
Cc1ccc(N(CC(=O)Nc2c(C)n(C)n(-c3ccccc3)c2=O)S(C)(=O)=O)cc1C	i	i	-108.9%	i	i
COC(=O)C1=C(C)N(Cc2ccccc2)C(=S)N[C@H]1c1cccc(F)c1	i	11µM	i	?	?
CSc1cccc(NC(=O)N2CCN(S(=O)(=O)c3ccc4c(ccn4C)c3)CC2)c1	i	?	nt	?	i
CCc1cccc(CC)c1NC(=O)c1cc(S(=O)(=O)N2CCc3ccccc32)cn1C	i	i	nt	i	nt
CCN1CCN(c2oc(-c3ccc(COc4ccccc4C)o3)nc2C#N)CC1	i	i	nt	i	nt
CCn1nc(C)c2c(-c3ccccc3)cc(=O)n(C(C)C(=O)NCCc3ccccc3)c21 (centres undefined)	i	?	nt	i	nt
COc1ccc2oc(=O)cc(CN3CCN(c4ccccc4F)CC3)c2c1	i	i	nt	i	nt
Cc1sc(NC(=O)CSc2nnc(-c3ccc(F)cc3)o2)c(C#N)c1C	i	i	-108%	i	i
O=C(Nc1nccs1)c1ccc(-c2ccc(F)c(Cl)c2)o1	i	13µM	i	i	i
CCOC(=O)c1cccc(N/C=C/C(=O)c2ccc(OC)c(OC)c2)c1	i	?	i	i	14.1µM
CCOC(=O)c1cc(CC)sc1NC(=O)c1ccc2c(c1)OCCO2	i	i	-113%	i	i
COc1ccc(-c2nc(SCC(=O)Nc3cccc(C(C)=O)c3)n[nH]2)cc1	i	i	nt	i	nt
COc1ccccc1CNC(=O)CCC1N=C2c3ccccc3N=C(SCc3ccc(C)cc3C)N2C1=O (centres undefined)	i	?	nt	?	nt
SMILES	Abeta yeast res	TDP-43 yeast inh	pAkt inh	FUS yeast rescue	aSyn yeast inh
O=C(NC(c1cccnc1)C(F)(F)F)c1cc(COc2ccc3c(c2)CCCC3)on1 (centres undefined)	i	20µM	i	i	i
O=C(O)c1ccc(N/N=C2/CCSc3ccc(F)cc32)cc1	i	10µM	i	i	i
CC1CN(C(=O)N2CCC(C(=O)NC3CCCCCC3)CC2)c2cc(Cl)ccc2O1 (centres undefined)	i	i	nt	i	nt
CCOc1ccccc1NC(=O)CSc1nc2ccccc2nc1Cc1ccc(C)cc1	i	25µM	nt	i	nt
COC(=O)Cn1ccc2cc(S(=O)(=O)N3CCCCC3)ccc21	i	i	i	i	i
Cc1oc(-c2ccccc2F)nc1CSCC(=O)N1CCN(c2ccccc2)CC1	i	32µM	nt	i	nt
Cc1cccc(-n2c(C)cc(C(=O)C(=O)Nc3nncs3)c2C)c1	i	?	nt	i	nt
Cc1ccc(-c2noc(C3CCCN(C(=O)c4ccccc4Br)C3)n2)cc1 (centres undefined)	i	12.6µM	i	i	i
CCOc1nc(C#N)nc(N(c2ccccc2)c2ccccc2)n1	nt	nt	nt	nt	i
COc1ccc2nc(N3CCCCC3)c(C#N)cc2c1	i	13µM	i	i	i
CCOC(=O)C(=O)N1CCN(c2nc(-c3ccc(Cl)cc3)cs2)CC1	i	?	i	i	i
N#CC(C#N)=C1C(=O)N(CCN2CCCCC2)c2ccccc21	i	i	i	22µM	i
COc1ccc(S(=O)(=O)N2CCCCC2)cc1NC(=S)Nc1cccc(Cl)c1C	i	i	i	2.82µM	i
O=S(=O)(NCc1ccco1)c1ccc2ccccc2c1	i	?	i	i	i
Cc1sc2ncnc(NCc3ccco3)c2c1C	i	i	i	nt	i
CCC(Cc1ccccc1)NC(=O)c1csc2c1CCCCC2 (centres undefined)	i	i	nt	i	nt
COc1cc(-n2c(C)nc3cc(C(=O)NCC4CCCO4)ccc32)cc(OC)c1OC (centres undefined)	i	i	i	i	i
Cc1nn(-c2ccc(N3CCCC3)nn2)c(C)c1CCC(=O)Nc1ccc(F)cc1F	i	i	nt	i	nt
O=S(=O)(CCSc1nc2ccccc2o1)c1nc2ccccc2s1	i	11.2µM	nt	i	i
Cc1ccc(S(=O)(=O)Nc2ccc(SC(F)F)cc2)c(C)c1	i	i	i	nt	17.8µM
Cc1ccc(C(=O)N/N=C/C=C/c2ccccc2)cc1	i	i[9.22 µM]	i	i	i
CCC(C(=O)Nc1cc(F)ccc1F)n1nc(-c2cc(C)ccc2C)ccc1=O (centres undefined)	i	22.4µM	nt	i	nt
N#C/C=C1/NC(=O)c2ccccc2S1	i	i	-109.7%	i	i
CCOC(=O)c1cc(-c2ccccc2C)nn1CC1CC(c2ccc(OC)cc2)=NO1 (centres undefined)	i	i	i	i	i
Cc1csc(NC(=O)c2ccc(COc3ccccc3)o2)n1	i	22µM	i	i	i
SMILES	Abeta yeast res	TDP-43 yeast inh	pAkt inh	FUS yeast rescue	aSyn yeast inh
COc1cccc(C(O)c2nc(-c3cccc(C(F)(F)F)c3)cs2)c1 (centres undefined)	i	22µM	i	i	i
CCc1ccc(OC(=O)CN2C(=O)c3ccccc3C2=O)cc1	i	15.8µM	i	i	i
CCCCCOc1ccc(C(=O)N(Cc2ccccc2)C2CCS(=O)(=O)C2)cc1 (centres undefined)	i	20µM	nt	?	nt
Cc1ccccc1NCc1ccc(O)c2ncccc12	i	i	i	i	i
COc1ccc(N2CC(NC(=O)C(c3ccccc3)c3ccccc3)CC2=O)cc1OC (centres undefined)	i	i	nt	i	nt
Nc1nc(NCc2cccc(Cl)c2)c2[nH]cnc2n1	nt	nt	nt	nt	i
